A number with no mark means an inactive call. Records with an inconclusive call do not appear. Calls of active or inactive are those of the source. Unless noted, calls follow the shape of the dose curve; as a rule, active = well fitted curve in the direction sought with a large enough effect; inconclusive = small, poorly fitted or top-dose-only effect, or another doubt; inactive = no such curve, though single readings can be large; an effect the other way counts as inactive or inconclusive.
Tests used:
[1] = biological target: Lysosomal acid glucosylceramidase (Homo sapiens) (UniProt P04062); assay: Glucocerebrosidase-p2 (AID 348; in the data active = potency below about 10 µM; also: potency is read from the fitted curve at half-maximal effect); settings: purified GBA, blue fluorogenic substrate, 40 min
Method in brief: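 Compounds titrated from 0.6 nM upwards against 0.2 nM enzyme in pH 5.9 citric acid/KH2PO4, taurocholate, tween-20; blue fluorogenic substrate 80 uM, 40 min room temperature, stopped and read Ex 365/Em 440 for AC50.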

[2] = AP1 Signaling Pathway (AID 357; active = well fitted curve in either direction with a large enough effect, not every such curve was filed as active;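 also: ME-180 reporter cells stimulated with EGF at its EC50 level; % is scaled to controls: 0 for no effect and ±100 for the full control effect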); settings: ME-180 AP-1-bla reporter, EGF-induced, beta-lactamase ratio, 5 h; at 7.69 µM (top of the series) unless noted
Method in brief: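 AP-1-bla ME-180 cells, Opti-MEM + 0.5% dialyzed FBS, plated overnight 37 °C. Cpd titration + EC50 EGF, 5 h 37 °C. CCF4 2.5 h RT; ex 405, em 460/530 ratio → %activity, AC50.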

[3] = biological target: Cytochrome P450 1A2 (Homo sapiens) (UniProt P05177); assay: p450-cyp1a2 (AID 410; calls by dose curve; also: potency is read from the fitted curve at half-maximal effect); settings: recombinant CYP1A2, luciferin-ME demethylation, luminescence; series mostly up to 57 µM
Method in brief: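 20nM CYP1A2 with 100uM Luciferin-ME (at Km) in 100mM KPO4; compound preincubated 10 min, NADPH regeneration added, 60 min at room temperature. Luciferin quantified by luminescence after detection reagent; normalized to 57 uM furafylline.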

[4] = NFAT Signaling Pathway (AID 444; active = well fitted curve in either direction with a large enough effect, not every such curve was filed as active;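 also: carbachol stimulus at about its EC50 of 1 µM final; % is scaled to controls: 0 for no effect and ±100 for the full control effect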); settings: Jurkat NFAT-bla M1, carbachol, beta-lactamase ratio, 5 h; at 7.69 µM (top of the series) unless noted
Method in brief: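 Read-out: CCF4 FRET ratio (460 nm/530 nm) after 1 h RT dye loading, used for %activity and AC50 from titration series. Cells: Jurkat NFAT-β-lactamase/M1 line, treated with compound plus 1 uM carbachol for 5 h, 37 °C.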

[5] = Stat Signaling Pathway (AID 446; active = well fitted curve in either direction with a large enough effect, not every such curve was filed as active;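 also: ME-180 cervical cancer cells given 40 pM IL-6 alongside compound; SIE-controlled beta-lactamase reporter measured as 460/530 nm FRET emission ratio; % is scaled to controls: 0 for no effect and ±100 for the full control effect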); settings: ME-180 SIE beta-lactamase reporter, IL-6 stimulated, 5 h; at 7.69 µM (top of the series) unless noted
Method in brief: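 Screening format detects activators and inhibitors alike: ME-180 SIE-bla cells stimulated at 40 pM IL-6 for 5 hrs with compound, then dual-emission beta-lactamase read at 405 nm excitation.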

[6] = biological target: Glucocorticoid receptor (Homo sapiens) (UniProt P04150); assay: GR-GFP Redistribution (AID 450;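 active = compounds whose dose series gives a full or clear partial fitted curve of increased nuclear translocation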; also: potency is read from the fitted curve at half-maximal effect); settings: U2OS GR-GFP nuclear translocation, laser cytometry, 2 h
[7] = biological target: Glucocorticoid receptor (Homo sapiens) (UniProt P04150); assay: GR-EFC Redistribution (AID 451; calls by dose curve; also: potency is read from the fitted curve at half-maximal effect); settings: CHO-K1 GR-EFC translocation, beta-gal luminescence, 2 h
Method in brief: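 Translocation of GR-ED fusion to nuclear EA restores b-gal, read by luminescence after 1 h room-temperature detection. Engineered CHO-K1 biosensor cells, 1,000/well, exposed 2 h at 37 C to titrations up to 46 uM final.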

[8] = biological target: Mitogen-activated protein kinase 10 (Mus musculus) (UniProt Q61831); assay: JNK3 AlphaScreen Assay (AID 530; active = well fitted curve in either direction with a large enough effect, not every such curve was filed as active;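 also: kinase came from lysate of stimulated human HepG2 cells; signal reports phosphorylation of biotinylated GST-cJun 1-79 at Ser73 with 10 µM ATP; % is scaled to controls: 0 for no effect and ±100 for the full control effect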); settings: JNK3 lysate, c-Jun phosphorylation; series mostly up to 57.1 µM
Method in brief: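 Compound titrations were preincubated 15 minutes at room temperature with substrate, antibody and pre-activated JNK3-containing HepG2 lysate. Reactions were started with 10 uM ATP and stopped with EDTA-containing bead buffer for AlphaScreen detection.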

[9] = biological target: Cytochrome P450 3A4 (Homo sapiens) (UniProt P08684); assay: qHTS Assay for Inhibitors and Substrates of Cytochrome P450 3A4 (AID 884); settings: recombinant CYP3A4, Luciferin-PPXE luminescence; series mostly up to 57.1 µM; also: potency is read from the fitted curve at half-maximal effect; nearly all actives have a fitted effect of over 50% in size
Method in brief: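 20 nM human CYP3A4 with 25 uM Luciferin-PPXE (at KM) in 200 mM KPO4, preincubated 10 min with compound; NADPH regeneration started a 60 min RT reaction. Luciferin detected by luminescence, normalized to 57 uM ketoconazole as full inhibition.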

[10] = biological target: Cytochrome P450 3A4 (Homo sapiens) (UniProt P08684); assay: qHTS Assay for Activators of Cytochrome P450 3A4 (AID 885); settings: recombinant CYP3A4, Luciferin-PPXE luminescence, 60 min; series mostly up to 57.1 µM; also: nearly all actives have a fitted effect of over 65% in size
Method in brief: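 Steps: enzyme/substrate mix dispensed; compound added, 10 min RT; NADPH regeneration solution added, 60 min RT; luciferin detection buffer stops reaction; 20 min later luminescence measured.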

[11] = biological target: Dual specificity protein kinase CLK4 (Homo sapiens) (UniProt Q9HAZ1); assay: qHTS Assay for Inhibitors of CDC-like Kinase 4 (Kinase-Glo Assay) (AID 1770); settings: recombinant Clk4, Kinase-Glo ATP depletion luminescence; series mostly up to 66.7 µM; also: nearly all actives have a fitted effect of over 65% in size; also: potency is read from the fitted curve at half-maximal effect
Method in brief: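 Substrate mix (RS peptide 100 uM, ATP 1 uM) dispensed, compound pinned in, then Clk4 added to 25 nM final. Incubated 4.5 h at RT; Kinase-Glo reagent added, luminescence read after 5 min.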

[12] = biological target: Dual specificity protein kinase CLK4 (Homo sapiens) (UniProt Q9HAZ1); assay: qHTS Assay for Inhibitors of CDC-like Kinase 4 (ADP-Glo Assay) (AID 1771); settings: recombinant CLK4, ADP-Glo luminescence; series mostly up to 80 µM; also: nearly all actives have a fitted effect of over 70% in size; also: potency is read from the fitted curve at half-maximal effect
Method in brief: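 25 nM Clk4 with 100 uM RS repeat peptide and 1 uM ATP (final) in buffer with 2 mM MgCl2, 0.5 mM EGTA, 2.5 mM DTT, 0.01% Triton X-100; 1 h at room temperature; ADP-Glo luminescence for ADP formed.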

[13] = biological target: Dual specificity protein kinase CLK4 (Homo sapiens) (UniProt Q9HAZ1); assay: qHTS Assay for Inhibitors of CDC-like Kinase 4 (ADP-FP Assay) (AID 1795); settings: Transcreener ADP fluorescence polarization; series mostly up to 50 µM; also: nearly all actives have a fitted effect of over 60% in size; also: potency is read from the fitted curve at half-maximal effect
Method in brief: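 Clk4 6.25 nM; RS peptide 100 uM; ATP 1 uM; 25 mM Tris pH 7.5, 10 mM MgCl2; 1 h reaction. ADP detected via antibody/orange tracer FP displacement; TG003 positive control.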

[14] = Primary qHTS for small molecule stabilizers of the endoplasmic reticulum resident proteome: Secreted ER Calcium Modulated Protein (SERCaMP) assay (AID 1508630); settings: SH-SY5Y GLuc-SERCaMP (Gaussia luciferase released on ER calcium loss) secretion, thapsigargin, luminescence; series mostly up to 38.4 µM; also: % is scaled to controls: 0 for no effect and ±100 for the full control effect
Method in brief: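 GLuc-SERCaMP-expressing SH-SY5Y cells, pretreated 16 h with compound, are challenged with thapsigargin to empty ER calcium stores; after 4 h, coelenterazine is added directly to the medium and luminescence is imaged.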

[15] = biological target: Cytochrome P450 2C19 (Homo sapiens) (UniProt P33261); assay: qHTS Assay for Inhibitors and Substrates of Cytochrome P450 2C19 (AID 899); settings: recombinant CYP2C19, luciferin-H EGE luminescence; series mostly up to 57.1 µM; also: potency is read from the fitted curve at half-maximal effect; nearly all actives have a fitted effect of over 60% in size
Method in brief: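 5nM enzyme + 10uM Luciferin-H EGE (=KM), 50mM KPO4; cpd pin-transferred, 10 min 37C; NADPH regen, 60 min 37C; stopped w/ luciferin detection reagent, 20 min; luminescence. Normalized to 57uM ketoconazole (AC100).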

[16] = biological target: 3',5'-cyclic-AMP phosphodiesterase 4B (Homo sapiens) (UniProt Q07343); assay: qHTS Assay for Inhibitors of PDE-IV (AID 607; active = well fitted activation curve with a large enough effect in the main read-out, with a control signal flat, not every such curve was filed as active; also: % of control where 0% means no effect); settings: HEK293 ACTOne CNG channel cells, membrane potential fluorescence; series mostly up to 22.9 µM
Method in brief: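 The readout is membrane depolarisation from a cAMP-sensing CNG channel, detected with a potential dye at ex 535/em 590. Cells were HEK293-derived (endogenous PDE-IV) at 1000 cells/well, titrated up to 22.9 uM final.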

[17] = biological target: Ubiquitin carboxyl-terminal hydrolase 1 (Homo sapiens) (UniProt O94782); assay: Inhibitors of USP1/UAF1: Pilot qHTS (AID 504865); settings: purified USP1/UAF1, Ub-rhodamine cleavage fluorescence; series mostly up to 54.9 µM;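 also: rhodamine fluorescence freed from ubiquitin-rhodamine substrate followed over time; top concentration of the series differs between compounds; % is scaled to controls: 0 for no effect and ±100 for the full control effect; nearly all actives have a fitted effect of over 35% in size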
Method in brief: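 In 50mM HEPES pH 7.8 containing 0.5mM EDTA, 1mM TCEP, 0.1 mg/ml BSA and 0.01% Tween-20, 1nM USP1/UAF1 is exposed to compound for 15 min, then Ub-Rho (150nM final) is added and fluorescence is read over time.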

Sequence of Glucocorticoid receptor (Homo sapiens) (P04150 whole entry, looked up, the tested form may be a part): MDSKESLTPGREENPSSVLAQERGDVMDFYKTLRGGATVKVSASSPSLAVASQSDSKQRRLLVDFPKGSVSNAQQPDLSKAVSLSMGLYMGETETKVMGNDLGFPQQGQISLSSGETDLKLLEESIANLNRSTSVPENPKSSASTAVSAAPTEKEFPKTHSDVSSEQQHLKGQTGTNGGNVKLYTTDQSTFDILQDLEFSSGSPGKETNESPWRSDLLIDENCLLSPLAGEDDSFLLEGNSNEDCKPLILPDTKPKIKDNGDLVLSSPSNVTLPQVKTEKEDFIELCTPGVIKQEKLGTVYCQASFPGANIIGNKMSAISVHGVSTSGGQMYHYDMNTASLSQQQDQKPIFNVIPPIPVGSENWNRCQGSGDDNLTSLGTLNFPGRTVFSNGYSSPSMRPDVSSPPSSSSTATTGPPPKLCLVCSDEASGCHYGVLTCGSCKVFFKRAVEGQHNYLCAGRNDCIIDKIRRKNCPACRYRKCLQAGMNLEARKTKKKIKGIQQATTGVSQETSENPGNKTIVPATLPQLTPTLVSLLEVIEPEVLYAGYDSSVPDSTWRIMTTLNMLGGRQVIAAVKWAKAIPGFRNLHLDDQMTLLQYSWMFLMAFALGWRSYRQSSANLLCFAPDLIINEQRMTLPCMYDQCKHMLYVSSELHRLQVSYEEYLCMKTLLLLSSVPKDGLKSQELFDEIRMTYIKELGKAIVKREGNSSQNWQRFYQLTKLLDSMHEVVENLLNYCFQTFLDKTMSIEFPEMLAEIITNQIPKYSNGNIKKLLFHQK
Sequence of Lysosomal acid glucosylceramidase (Homo sapiens) (P04062 whole entry, looked up): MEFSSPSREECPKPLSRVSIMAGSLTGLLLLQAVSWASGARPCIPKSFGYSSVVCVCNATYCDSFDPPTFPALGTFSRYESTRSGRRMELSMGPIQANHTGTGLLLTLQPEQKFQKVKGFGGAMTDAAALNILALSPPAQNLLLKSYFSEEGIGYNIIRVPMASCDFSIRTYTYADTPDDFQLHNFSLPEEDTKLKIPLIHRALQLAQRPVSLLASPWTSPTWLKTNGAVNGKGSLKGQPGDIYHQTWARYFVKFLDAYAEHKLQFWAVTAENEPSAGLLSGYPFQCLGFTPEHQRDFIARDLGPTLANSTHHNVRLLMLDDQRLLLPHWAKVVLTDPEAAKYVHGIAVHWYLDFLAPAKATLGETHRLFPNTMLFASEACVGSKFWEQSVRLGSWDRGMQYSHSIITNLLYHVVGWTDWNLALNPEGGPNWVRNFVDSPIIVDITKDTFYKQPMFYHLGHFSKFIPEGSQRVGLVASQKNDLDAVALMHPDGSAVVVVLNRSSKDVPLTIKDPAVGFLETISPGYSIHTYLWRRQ
Sequence of Cytochrome P450 3A4 (Homo sapiens) (P08684 whole entry, looked up): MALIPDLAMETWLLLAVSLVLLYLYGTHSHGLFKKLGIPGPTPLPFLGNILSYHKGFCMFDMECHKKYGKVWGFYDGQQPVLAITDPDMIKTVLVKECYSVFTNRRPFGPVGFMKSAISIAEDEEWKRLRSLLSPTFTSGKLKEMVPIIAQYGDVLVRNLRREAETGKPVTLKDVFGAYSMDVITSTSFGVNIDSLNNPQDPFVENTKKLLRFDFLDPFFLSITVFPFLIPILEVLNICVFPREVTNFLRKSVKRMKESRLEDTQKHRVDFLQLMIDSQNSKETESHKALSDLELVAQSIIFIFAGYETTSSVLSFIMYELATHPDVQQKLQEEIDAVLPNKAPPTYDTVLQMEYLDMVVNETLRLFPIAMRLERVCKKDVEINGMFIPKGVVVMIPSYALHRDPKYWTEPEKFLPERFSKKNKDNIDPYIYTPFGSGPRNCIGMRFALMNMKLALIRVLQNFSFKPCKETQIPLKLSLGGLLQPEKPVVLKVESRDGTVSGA
Sequence of Dual specificity protein kinase CLK4 (Homo sapiens) (Q9HAZ1 whole entry, looked up): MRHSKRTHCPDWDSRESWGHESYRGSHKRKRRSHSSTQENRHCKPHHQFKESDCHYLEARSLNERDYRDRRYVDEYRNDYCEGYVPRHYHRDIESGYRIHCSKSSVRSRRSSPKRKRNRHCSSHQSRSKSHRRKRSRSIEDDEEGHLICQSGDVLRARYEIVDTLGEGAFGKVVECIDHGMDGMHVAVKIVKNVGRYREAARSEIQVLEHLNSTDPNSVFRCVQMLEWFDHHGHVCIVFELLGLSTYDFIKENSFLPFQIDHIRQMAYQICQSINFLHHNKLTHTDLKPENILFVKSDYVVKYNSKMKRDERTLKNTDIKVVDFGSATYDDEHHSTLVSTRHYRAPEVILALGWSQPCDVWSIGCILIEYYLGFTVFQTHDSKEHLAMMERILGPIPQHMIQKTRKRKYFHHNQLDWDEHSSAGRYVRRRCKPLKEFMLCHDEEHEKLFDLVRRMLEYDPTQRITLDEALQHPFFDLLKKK
Sequence of Cytochrome P450 1A2 (Homo sapiens) (P05177 whole entry, looked up): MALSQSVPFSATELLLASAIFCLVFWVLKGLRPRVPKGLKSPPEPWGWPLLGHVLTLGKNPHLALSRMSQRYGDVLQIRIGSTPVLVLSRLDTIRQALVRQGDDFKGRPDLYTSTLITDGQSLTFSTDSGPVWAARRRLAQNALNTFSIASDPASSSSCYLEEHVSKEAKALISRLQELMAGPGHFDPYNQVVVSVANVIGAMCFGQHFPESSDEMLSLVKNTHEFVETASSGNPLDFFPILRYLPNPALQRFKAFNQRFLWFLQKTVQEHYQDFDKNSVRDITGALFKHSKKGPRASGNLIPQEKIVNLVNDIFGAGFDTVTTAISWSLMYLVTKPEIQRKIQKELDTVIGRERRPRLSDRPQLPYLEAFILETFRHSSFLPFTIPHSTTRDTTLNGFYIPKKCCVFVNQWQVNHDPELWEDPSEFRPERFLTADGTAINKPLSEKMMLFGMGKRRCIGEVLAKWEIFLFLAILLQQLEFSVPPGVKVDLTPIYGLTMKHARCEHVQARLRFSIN
Sequence of 3',5'-cyclic-AMP phosphodiesterase 4B (Homo sapiens) (Q07343 whole entry, looked up): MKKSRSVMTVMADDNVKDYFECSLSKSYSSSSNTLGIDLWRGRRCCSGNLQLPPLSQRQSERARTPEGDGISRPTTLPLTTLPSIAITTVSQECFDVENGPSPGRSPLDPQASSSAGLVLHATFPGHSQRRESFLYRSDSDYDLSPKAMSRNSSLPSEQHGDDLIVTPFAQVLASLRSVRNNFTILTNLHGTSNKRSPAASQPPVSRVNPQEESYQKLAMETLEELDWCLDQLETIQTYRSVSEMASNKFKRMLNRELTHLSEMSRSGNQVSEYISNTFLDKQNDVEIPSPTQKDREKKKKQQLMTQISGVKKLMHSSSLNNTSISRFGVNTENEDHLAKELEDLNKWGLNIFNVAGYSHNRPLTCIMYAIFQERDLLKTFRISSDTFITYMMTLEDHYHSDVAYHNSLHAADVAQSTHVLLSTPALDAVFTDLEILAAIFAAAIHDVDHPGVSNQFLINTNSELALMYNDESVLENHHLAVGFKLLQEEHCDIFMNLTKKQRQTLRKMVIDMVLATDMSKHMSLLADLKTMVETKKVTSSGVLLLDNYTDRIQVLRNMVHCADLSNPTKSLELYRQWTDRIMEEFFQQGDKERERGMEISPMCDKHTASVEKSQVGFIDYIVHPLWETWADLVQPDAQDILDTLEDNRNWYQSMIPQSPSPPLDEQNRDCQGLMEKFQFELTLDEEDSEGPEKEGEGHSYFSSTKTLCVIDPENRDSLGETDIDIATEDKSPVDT
Sequence of Cytochrome P450 2C19 (Homo sapiens) (P33261 whole entry, looked up): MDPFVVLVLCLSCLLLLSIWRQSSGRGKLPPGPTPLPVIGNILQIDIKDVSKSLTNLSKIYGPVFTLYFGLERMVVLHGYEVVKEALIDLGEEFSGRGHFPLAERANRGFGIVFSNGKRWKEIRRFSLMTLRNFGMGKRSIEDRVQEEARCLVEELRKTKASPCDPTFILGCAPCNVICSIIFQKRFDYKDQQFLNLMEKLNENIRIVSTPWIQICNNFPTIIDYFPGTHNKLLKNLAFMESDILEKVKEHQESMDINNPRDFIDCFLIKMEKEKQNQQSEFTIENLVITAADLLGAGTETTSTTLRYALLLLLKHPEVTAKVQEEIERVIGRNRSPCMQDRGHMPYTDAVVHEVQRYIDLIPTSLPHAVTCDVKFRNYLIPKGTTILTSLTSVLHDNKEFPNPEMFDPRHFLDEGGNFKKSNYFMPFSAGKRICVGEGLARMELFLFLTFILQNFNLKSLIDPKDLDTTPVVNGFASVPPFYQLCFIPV
Sequence of Ubiquitin carboxyl-terminal hydrolase 1 (Homo sapiens) (O94782 whole entry, looked up): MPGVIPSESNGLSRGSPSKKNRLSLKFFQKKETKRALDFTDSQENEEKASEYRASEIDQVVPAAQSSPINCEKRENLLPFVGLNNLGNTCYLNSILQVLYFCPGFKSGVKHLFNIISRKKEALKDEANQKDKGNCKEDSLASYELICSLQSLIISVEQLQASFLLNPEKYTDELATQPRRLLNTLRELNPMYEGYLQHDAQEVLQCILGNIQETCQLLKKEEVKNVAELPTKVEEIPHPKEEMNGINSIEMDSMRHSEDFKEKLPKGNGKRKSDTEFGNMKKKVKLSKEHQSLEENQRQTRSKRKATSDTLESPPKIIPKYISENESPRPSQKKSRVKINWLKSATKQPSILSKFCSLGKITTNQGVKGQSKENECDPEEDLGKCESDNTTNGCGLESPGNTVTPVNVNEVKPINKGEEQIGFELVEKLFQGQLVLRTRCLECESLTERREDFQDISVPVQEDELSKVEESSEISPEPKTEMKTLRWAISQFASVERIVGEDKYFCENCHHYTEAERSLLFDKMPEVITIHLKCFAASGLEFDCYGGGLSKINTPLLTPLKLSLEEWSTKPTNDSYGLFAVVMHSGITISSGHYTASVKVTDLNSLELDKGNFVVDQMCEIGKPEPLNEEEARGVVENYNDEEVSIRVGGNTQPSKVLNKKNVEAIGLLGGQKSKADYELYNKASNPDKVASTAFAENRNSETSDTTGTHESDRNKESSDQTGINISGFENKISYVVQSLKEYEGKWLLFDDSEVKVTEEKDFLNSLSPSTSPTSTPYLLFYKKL

Row | SMILES | Potency [1] | activity change, negative = inhibition [2] | Potency [3] | activity change, negative = inhibition [4] | activity, negative = inhibition [5] | Potency [6] | Potency [7] | Potency [8] | Potency [9] | Potency [10] | Potency [11] | Potency [12] | Potency [13] | outcome [14] | Potency [15] | Potency [16] | Potency [17]
1 | COc1ccccc1-c1cc(-n2ccnc2)ncn1 | > 11.4 µM | 8.26% | 0.316 µM (active) | 7.77% | 10.2% | > 46 µM | > 46 µM | inactive | 0.316 µM (active) | inactive | 6.31 µM (active) | 6.31 µM (active) | 8.91 µM (active) | inactive | – | – | –
2 | N#Cc1cccc(-c2nccc(NCc3cccs3)n2)c1 | > 11.4 µM | -27.8% | 0.251 µM (active) | 11.9% | -14.7% | > 46 µM | > 46 µM | inactive | – | inactive | 7.08 µM (active) | 6.31 µM (active) | 8.91 µM (active) | inactive | 3.98 µM (active) | – | –
3 | COc1cccc(Nc2ncc3nc(-c4ccccc4)c(=O)n(C)c3n2)c1 | > 11.4 µM | -7.32% | 3.16 µM (active) | -6.92% | – | – | > 46 µM | inactive | – | – | inactive | inactive | inactive | inactive | – | – | –
4 | COc1ccc(-c2nc3cnc(OC)nc3n(CCC#N)c2=O)cc1 | > 11.4 µM | -7.37% | 6.31 µM (active) | -4.16% | – | > 9.22 µM | > 46 µM | inactive | – | – | inactive | inactive | inactive | inactive | – | inactive | inactive
5 | COc1ccc(CNc2ccnc(-c3c(C)noc3C)n2)c(OC)c1 | > 11.4 µM | 11.5% | 1.26 µM (active) | 8.32% | – | > 46 µM | > 46 µM | inactive | 2.51 µM (active) | inactive | inactive | inactive | inactive | inactive | 1.58 µM (active) | – | –
6 | COc1cccc(Cn2c(=O)c(CCc3ccccc3)nc3cncnc32)c1 | > 11.4 µM | -12.1% | 12.6 µM (active) | -7.87% | -9.09% | > 9.22 µM | > 46 µM | inactive | 2.51 µM (active) | inactive | inactive | inactive | inactive | inactive | – | inactive | –

From PubChem BioAssay (NCATS)
